This note sets out measurements from PubChem BioAssay (NCATS).

Each structure is given as a SMILES string. Inconclusive results are not listed. Activity calls are given as the source filed them. Calls come from the whole dose curve; as a rule, active = well fitted inhibition curve with a large enough effect; inconclusive = small, poorly fitted or top-dose-only effect; inactive = flat fitted curve, though single readings scatter.
Potency is the fitted concentration of half-maximal effect.

Ubiquitin carboxyl-terminal hydrolase 2 (Homo sapiens), sequence (O75604 whole entry, looked up): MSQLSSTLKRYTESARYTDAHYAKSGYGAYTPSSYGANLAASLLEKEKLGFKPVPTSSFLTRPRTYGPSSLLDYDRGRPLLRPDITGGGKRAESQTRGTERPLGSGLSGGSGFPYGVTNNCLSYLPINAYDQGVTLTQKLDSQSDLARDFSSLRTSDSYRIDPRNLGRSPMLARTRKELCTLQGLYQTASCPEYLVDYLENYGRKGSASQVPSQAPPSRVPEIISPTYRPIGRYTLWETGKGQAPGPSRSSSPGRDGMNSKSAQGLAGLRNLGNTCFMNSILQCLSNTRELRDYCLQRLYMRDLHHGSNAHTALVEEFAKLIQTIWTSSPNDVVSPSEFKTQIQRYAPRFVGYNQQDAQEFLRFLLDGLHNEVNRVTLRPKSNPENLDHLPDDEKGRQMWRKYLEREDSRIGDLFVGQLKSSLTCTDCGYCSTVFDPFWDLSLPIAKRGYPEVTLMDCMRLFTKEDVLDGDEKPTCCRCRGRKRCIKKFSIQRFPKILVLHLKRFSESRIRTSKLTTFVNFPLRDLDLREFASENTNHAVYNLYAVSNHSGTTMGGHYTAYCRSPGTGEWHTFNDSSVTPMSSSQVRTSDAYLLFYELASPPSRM

The assay addresses Ubiquitin carboxyl-terminal hydrolase 2 (Homo sapiens) (UniProt O75604). The assay can be described thus: qHTS for Inhibitors of Ubiquitin-specific Protease USP2a Using CHOP2 as the Reporter: K484 Substrate (AID 652173).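 Note: cleavage of internally quenched K48 di-ubiquitin substrate measured as rising fluorescence over time; nearly all actives have a fitted effect of over 70% in size.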 The conditions noted are these: USP2 cleavage of DiUb K48 IQF substrate, fluorescence; series mostly up to 57.5 µM. The method in brief:
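USP2 (dispensed at 5 nM) was pinned with compounds, then DiUb K48 internally quenched fluorescent substrate (dispensed at 100 nM) was added. The buffer was 20 mM Tris pH 8, 2 mM beta-mercaptoethanol and 0.05% CHAPS. Cleavage was read kinetically as rising fluorescence, Ex 525/Em 598.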
Turning to `Cc1ccc(S(=O)(=O)Nc2ccccc2C(=O)Nc2nc(-c3ccccc3)co2)cc1`, the Potency is 2.73 µM (active).
With `COc1cc(C(=O)Nc2nc(-c3ccccc3)cs2)ccc1NS(=O)(=O)c1ccc(C)cc1` the figure was 2.73 µM (active); with `Cc1ccc(S(=O)(=O)Nc2cc(C(=O)Nc3nc(-c4ccccc4)cs3)ccn2)cc1`, 6.85 µM (active).
Regarding `Cc1ccc(S(=O)(=O)Nc2ccc(C(=O)Nc3nc(-c4ccc(Cl)cc4)cs3)cc2)cc1`, the Potency is 3.06 µM (active).
The same measure for `Cc1ccc(C(=O)[C@H]2CC[C@@H](C(=O)Nc3ccc(S(=O)(=O)Nc4nccs4)cc3)C2)cc1C`: 3.85 µM (active); for `Cc1ccc(-c2cc(C(=O)NCc3ccccc3)c3ccccc3n2)cc1C`: 13.7 µM (active); for `Cc1ccc(-c2cc(C(=O)Nc3ccc(-n4cncn4)cc3)c3ccccc3n2)cc1C`: 7.69 µM (active).
With `Cc1ccc(S(=O)(=O)Nc2cncc(C(=O)Nc3nc(-c4ccccc4)cs3)c2)cc1` the figure was 6.85 µM (active).
On to `Cc1ccc(-c2cc(C(=O)Nc3ccc(S(N)(=O)=O)cc3)c3ccccc3n2)cc1C`, for which the Potency was 7.69 µM (active).
With `O=C(Nc1nc(-c2ccccc2)cs1)c1ccccc1[N+](=O)[O-]` the figure was 12.2 µM (active); with `COc1cc(Cl)ccc1C(=O)Nc1nc(-c2ccccc2)cs1`, 13.7 µM (active); with `Cc1ccc(S(=O)(=O)Nc2ccc(F)cc2C(=O)Nc2nc(-c3ccccc3)cs2)cc1`, 1.93 µM (active).
The same measure for `Cc1ccc(NS(=O)(=O)c2ccccc2C(=O)Nc2nc(-c3ccccc3)cs2)cc1`: 3.43 µM (active).
The same measure for `Cc1ccc(S(=O)(=O)Nc2ccccc2C(=O)Nc2ccc(-c3ccccc3)nc2)cc1`: 4.85 µM (active).
